A selection: hits, their analogues and other compounds. The true share with any hit is near 6.8%.
Autofluor 339 = intrinsic fluorescence of library compounds, ex339/em460 – biochemical, MLSMR library, data from DPM-DC assay, artefact control, profiling panel; compound autofluorescence, ex339/em460 nm, NADH buffer; hits give high values; 1 = no-compound wells, NADH background; fluorescence fold increase at 10 µM; hit rate 5.5% among 65,000; AID 709;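 active = at 10 µM, mean starting fluorescence two-fold or more over control wells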;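 note: signal is the first read of a kinetic run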
DPM-DC inhibit = inhibitors of Streptococcus pneumoniae diphosphomevalonate decarboxylase | AID 556 | calls only at 10 µM | hit rate 0.49% among 65,000 | purified DPM-DC, PK/LDH coupled NADH fluorescence;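 active = the 320 compounds with the highest percent inhibition in the single-dose primary screen, excluding strongly autofluorescent ones, cut at about 32% in these data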;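 note: kinetic rate of NADH fluorescence loss reporting ADP formed by the decarboxylase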
Spn PMK inh = S. pneumoniae PMK inhibition; hit rate 0.49% among 65,000; inhibition, % at 10 µM; purified PMK, PK/LDH-coupled NADH absorbance 340 nm;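 active = top-ranked compounds by inhibition in the single 10 µM screen, taking a fixed number of the strongest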;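 note: 0% = full reaction with DMSO carrier and 100% = background rate without enzyme reaction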
MK inhibit = S. pneumoniae mevalonate kinase inhibition; purified MK, PK/LDH-coupled NADH absorbance 340 nm; inhibition, % at 10 µM; hit rate 0.48% among 65,000;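 active = ranked among the strongest by inhibition in the single 10 µM screen, a fixed top-ranked set picked for dose follow-up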
A340 absorber = absorbance at 340 nm; fold change at 10 µM; compound absorbance at 340 nm, fold over control; 65,000 tested, under 10 active;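 active = at 10 µM dose, initial 340 nm absorbance at least 2 fold that of control wells; inactive = change under 2 fold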;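 note: initial absorbance extrapolated from kinetic A340 decline of NADH oxidation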
NADH coupling = inhibitors of enzymes used to reach an NAD/NADH endpoint | coupled PK/LDH NADH assays, four targets | IC50, µM (doses to about 10 µM), for inactives: at the top dose inhibition | hit rate 0.02% among 65,000;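 active = single-dose screening hits from any of four coupled enzyme assays that gave an IC50 when retested across doses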;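 note: the DPM-DC format reads NADH fluorescence rather than 340 nm absorbance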
Numbers without * were called inactive; i = inactive; · = no result given; + = active, no number; [ ] = remark or other dose.

SMILES	Autofluor 339	DPM-DC inhibit	Spn PMK inh	MK inhibit	A340 absorber	NADH coupling
CC1(C(=O)N(c2ccccc2)C(C(=O)NC2CCCC2)c2ccccn2)CC(=O)N=C2C=CC=CN21 (centres undefined)	4.7*	·	16	7	1.1	12%
Cc1ccc(C2Nc3ccccc3C(=O)N2Cc2ccco2)cc1 (centres undefined)	4*	·	6	8	1	7%
Cn1c(=O)c2c(-c3ccccc3)n(-c3ccccc3O)cc2n(C)c1=O	2.2*	i	16	1	1	13%
CC1CCN(C(=O)c2cc3ccccc3o2)CC1	1.1	i	6	2	1	3%
COc1ccc(CN2CCN(c3cc(C)nc4c5c(C)cc(C)nc5nn34)CC2)cc1F	3.9*	·	5	11	1	8%
COc1ccc2cc(C(=O)NCc3ccco3)c(=O)oc2c1	3.3*	·	5	15	1.4	10%
CC1(C)CC(=O)C2=C(C1)N(c1cccc(O)c1)C1=C(C2)C(=O)CC(C)(C)C1	3.6*	·	13	10	1	12%
CS(=O)(=O)c1sc2nc(-c3cccs3)cc(-c3ccccc3)c2c1N	3.8*	i	7	0	1	2%
Clc1ccc2nc(N3CCNCC3)nc(-c3ccccc3)c2c1	2.3*	·	15	8	0.95	12%
O=C(Nc1c(C(=O)O)[nH]c2ccccc12)NC1CCCCC1	3.9*	·	6	6	1	6%
Cc1cccn2c(=O)c3cc(C(=O)NCC4CCCO4)n(C)c3nc12 (centres undefined)	5*	·	11	7	1.1	9%
CCOc1cc(C(=O)NC(C)c2ccncc2)cc(OCC)c1OCC (centres undefined)	1.1	i	5	4	1	3%
CCOc1cccc(C(=O)Nc2cccc(-c3nnc(-c4ccc(C)cc4)o3)c2)c1	3.6*	·	1	0	1.4	1%
Nc1c(S(=O)(=O)c2cccs2)c2nc3ccccc3nc2n1Cc1cccs1	3.9*	·	12	4	1.1	8%
COc1cccc(OC)c1OCC(O)CN1CCN(c2ccccc2)CC1 (centres undefined)	1.1	i	28*	16	0.97	15%
Clc1ccc(-c2nc3nc4ccccc4nc3n2Cc2ccco2)cc1	1.9	i	0	1	1.1	0%
C=CCN=C(NC#N)SCc1ccccc1Cl	1.1	i	7	0	1	2%
COc1ccc(-n2c(/C=C(\C)O)nc(=O)c3c(C)cc(C)nc32)cc1	1.1	i	14	2	1.4	7%
COc1cc2c(cc1OC)CN(Cc1cc(=O)n3cc(C)ccc3n1)CC2	2.3*	i	6	5	1.1	10%
COc1ccc(CCn2c(-c3ccco3)nc3nc4ccccc4nc32)cc1	1.4	i	9	0	1	3%
N#Cc1nc(-c2ccccc2F)oc1NCc1cccc2c1OCO2	1.7	i	0	4	1	1%
COC(=O)c1ccc(CN2C(=O)NC3(CCCCC3C)C2=O)o1 (centres undefined)	1.2	i	0	12	1	4%
CCCOC(=O)CSc1nc(N)c(C#N)c(CC)c1C#N	1.1	i	0	9	1	3%
Cc1c2cccn2cc[n+]1C	3.8*	·	0	6	0.99	3%
O=C(Nc1ccc(-c2nc3ncccc3o2)cc1)c1ccco1	2.6*	+	5	11	1.4	20%
SMILES	Autofluor 339	DPM-DC inhibit	Spn PMK inh	MK inhibit	A340 absorber	NADH coupling
N=c1c(C(=O)NCC2CCCO2)cc2c(=O)n3ccccc3nc2n1Cc1cccnc1 (centres undefined)	3.7*	·	5	0	0.98	3%
Cc1cc(CN2C(=O)c3ccccc3C2=O)cc(N2CCOCC2)c1	1.1	i	6	2	1	3%
CC(C)Cn1cc(C(=O)NCCCN2CCCC2=O)c2c3ccccc3n(C)c2c1=O	3.9*	i	17	7	1	14%
O=C1CCC(c2ccccc2)N1C(=O)c1cccnc1 (centres undefined)	1	i	0	17	1	2%
Cc1cccc(Cc2c(C)nc3c(C(=O)NCc4ccco4)cnn3c2C)c1	3.9*	i	13	1	1	7%
COCCNC(=O)C(c1ccc(C)o1)N(C(=O)c1snc(C(N)=O)c1N)c1cccc(C)c1 (centres undefined)	2.5*	i	16	7	1	15%
Cc1ccc2c(c1)c1c(n2CC(O)Cn2c(C)nc3ccccc32)/C(=N\O)CCC1 (centres undefined)	1.1	i	7	5	0.99	4%
N#Cc1nc(-c2ccc(Cl)cc2)oc1NCc1ccco1	2.1*	·	3	4	1.1	4%
c1ccc2c(c1)[nH]c1c(N3CCCC3)ncnc12	1.4	i	13	13	1.1	10%
Cc1onc(-c2ccccc2Cl)c1C(=O)Nc1cccc(-c2nc3ncccn3c2C)c1	5.2*	·	12	0	1	6%
COCCN1CC(O)=C(c2nc3ccccc3c(=O)[nH]2)C1=N	3.7*	·	0	8	1.1	4%
Cc1onc(-c2ccccc2Cl)c1C(=O)Nc1ccc(-c2cn3cccnc3n2)cc1	5.2*	·	18	0	1.1	9%
Cc1cc2nc(C)c(Cc3ccccc3)c(=O)n2[nH]1	1.3	i	0	2	1.1	1%
CC(=O)Nc1nc2c(c3c1c(=O)oc1ccccc13)CCCCC2	1.2	i	0	8	1	3%
O=C(NCCN1CCCC1)c1ccc(CS(=O)(=O)c2c(Cl)cccc2Cl)o1	1.1	i	8	0	1	3%
COc1ccc(-c2c(C)nn3c(N4CCN(Cc5ccccc5)CC4)cc(C)nc23)cc1OC	1.1	i	6	4	1.1	5%
COc1ccc(-c2cc(C(F)(F)F)nc(N3CCOCC3)n2)cc1OC	1.5	i	0	11	1.1	6%
CCc1nc(NCC(C)C)c(C#N)c2c1COC(C)(C)C2	2.1*	·	7	0	1	4%
CC(=O)Nc1cccc(NC(=O)c2oc3ccccc3c2C)c1	1.1	i	0	11	1	1%
COc1ccc2[nH]c(=O)c(CN(CCc3ccccc3)Cc3nnnn3CC3CCCO3)cc2c1 (centres undefined)	2.5*	i	12	2	1.1	10%
c1ccn2c(SCc3ccc4c(c3)OCO4)nnc2c1	0.96	i	12	48*	1	21%
Cc1cc(=O)[nH]c2c(C)c(Cl)ccc12	1.1	i	9	6	1	7%
N#Cc1c(NCCCO)nc(NCc2ccccc2)c2c1CCN(Cc1ccccc1)C2	2.4*	+	17	13	1	23%
Cn1c(CCNC(=O)c2ccco2)nc2cc(NS(=O)(=O)c3ccc(Cl)cc3)ccc21	1.1	i	4	0	1	1%

From PubChem BioAssay
